The source of these data is the supplement of paper PMC10849652.

The full data set covers some 8,800 targets. This sample favours those with a hit. About 0.5% of all pairs of compound and target were hits. A number with no mark means an inactive call.

What all share (test): log2 fold change, soluble protein after heating vs DMSO (PISA); higher = thermal stabilisation; K562 lysate, 10 uM; active = over 0.2 and 3.5 SD of the protein, either way, in both replicates (recomputed)
Compound in one assay: c1cn2cc(-c3ccc4cn[nH]c4c3)nc(Nc3ccc(N4CCOCC4)cc3)c2n1 [entospletinib]
The method, boiled down: (§1)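 Quantification was by TMTpro 16plex LC-MS/MS with equalised channel sums, applied to the supernatant after 21,000xg for 90 min. Samples were crude K562 extract at 1 mg/mL protein in PBS pH 7.4 with 1 mM MgCl2, treated with 10 μM compound for 30 min, heated for 3 min across 48°C-58°C, pooled and brought to 0.5% NP-40 at 4°C. Values are log-two fold changes in thermal stability relative to solvent controls, from duplicates.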

Compound in assay [1]: NCC(=O)Nc1ccc(-n2nc(C(F)(F)F)cc2-c2ccc3c(ccc4ccccc43)c2)cc1
In outline:
as §1

Compound in a further assay: O=C(CCCCCCC(=O)Nc1ccccc1)NO [vorinostat]
The method, boiled down: as §1

Compound in another assay: O=C(O)c1ccc2c(c1)nc(Nc1cccc(Cl)c1)c1ccncc12 [silmitasertib]
In outline: as §1

Compound in assay [2]: O=C1NC(=O)C(c2cnc3ccccn23)=C1c1cn2c3c(cc(F)cc13)CN(C(=O)N1CCCCC1)CC2
The method, boiled down: as §1

UniProt P41247, sequence (P41247 whole entry, looked up): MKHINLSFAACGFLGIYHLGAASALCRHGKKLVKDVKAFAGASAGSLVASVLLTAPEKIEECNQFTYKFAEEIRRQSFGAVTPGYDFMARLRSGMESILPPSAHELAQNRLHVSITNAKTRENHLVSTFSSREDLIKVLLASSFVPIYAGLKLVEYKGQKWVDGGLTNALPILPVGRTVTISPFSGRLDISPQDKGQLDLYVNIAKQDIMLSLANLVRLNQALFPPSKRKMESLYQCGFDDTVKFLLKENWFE
UniProt Q4G0T1, sequence (Q4G0T1 whole entry, looked up): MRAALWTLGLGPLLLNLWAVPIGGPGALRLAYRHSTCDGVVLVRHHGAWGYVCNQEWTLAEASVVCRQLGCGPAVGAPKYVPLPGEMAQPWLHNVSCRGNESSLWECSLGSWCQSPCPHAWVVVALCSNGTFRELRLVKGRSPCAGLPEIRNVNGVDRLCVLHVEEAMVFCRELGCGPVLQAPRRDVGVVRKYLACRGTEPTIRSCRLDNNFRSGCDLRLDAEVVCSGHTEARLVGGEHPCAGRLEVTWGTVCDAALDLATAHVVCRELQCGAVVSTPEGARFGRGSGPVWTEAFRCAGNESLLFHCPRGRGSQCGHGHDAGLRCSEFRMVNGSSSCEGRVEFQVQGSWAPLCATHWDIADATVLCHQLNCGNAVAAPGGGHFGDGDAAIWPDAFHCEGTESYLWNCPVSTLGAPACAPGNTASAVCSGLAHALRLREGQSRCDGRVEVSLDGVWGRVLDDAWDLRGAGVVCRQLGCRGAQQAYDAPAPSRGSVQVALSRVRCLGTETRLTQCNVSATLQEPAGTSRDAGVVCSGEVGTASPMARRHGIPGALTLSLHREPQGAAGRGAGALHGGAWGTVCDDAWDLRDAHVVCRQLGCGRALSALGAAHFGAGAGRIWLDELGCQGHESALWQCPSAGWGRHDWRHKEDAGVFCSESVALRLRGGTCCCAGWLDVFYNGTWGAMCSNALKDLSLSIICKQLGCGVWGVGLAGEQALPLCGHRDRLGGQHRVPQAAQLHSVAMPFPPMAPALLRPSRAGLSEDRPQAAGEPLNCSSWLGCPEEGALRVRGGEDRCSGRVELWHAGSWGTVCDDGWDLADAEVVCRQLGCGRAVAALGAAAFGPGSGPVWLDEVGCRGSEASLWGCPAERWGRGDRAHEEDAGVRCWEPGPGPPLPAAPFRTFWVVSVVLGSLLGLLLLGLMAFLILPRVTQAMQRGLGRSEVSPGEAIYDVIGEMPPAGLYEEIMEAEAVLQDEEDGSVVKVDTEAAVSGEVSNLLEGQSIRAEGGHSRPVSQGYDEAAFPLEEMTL
UniProt Q9Y570, sequence (Q9Y570 whole entry, looked up): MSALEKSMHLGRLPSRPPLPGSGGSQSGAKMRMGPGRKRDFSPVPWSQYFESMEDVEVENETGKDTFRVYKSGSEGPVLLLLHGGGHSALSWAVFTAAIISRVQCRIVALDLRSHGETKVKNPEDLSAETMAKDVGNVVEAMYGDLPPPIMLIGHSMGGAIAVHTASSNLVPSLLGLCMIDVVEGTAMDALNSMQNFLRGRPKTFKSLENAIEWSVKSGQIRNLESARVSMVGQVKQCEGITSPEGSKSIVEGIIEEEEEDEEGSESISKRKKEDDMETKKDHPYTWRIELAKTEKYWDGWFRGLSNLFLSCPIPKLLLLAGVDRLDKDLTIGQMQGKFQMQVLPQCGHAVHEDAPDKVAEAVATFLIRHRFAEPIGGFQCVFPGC
UniProt Q16378, sequence (Q16378 whole entry, looked up): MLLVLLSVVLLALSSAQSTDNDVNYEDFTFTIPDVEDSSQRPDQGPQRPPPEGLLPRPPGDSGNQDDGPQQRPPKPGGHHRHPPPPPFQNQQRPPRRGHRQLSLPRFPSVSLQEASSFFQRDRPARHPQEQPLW
UniProt Q969Q6, sequence (Q969Q6 whole entry, looked up): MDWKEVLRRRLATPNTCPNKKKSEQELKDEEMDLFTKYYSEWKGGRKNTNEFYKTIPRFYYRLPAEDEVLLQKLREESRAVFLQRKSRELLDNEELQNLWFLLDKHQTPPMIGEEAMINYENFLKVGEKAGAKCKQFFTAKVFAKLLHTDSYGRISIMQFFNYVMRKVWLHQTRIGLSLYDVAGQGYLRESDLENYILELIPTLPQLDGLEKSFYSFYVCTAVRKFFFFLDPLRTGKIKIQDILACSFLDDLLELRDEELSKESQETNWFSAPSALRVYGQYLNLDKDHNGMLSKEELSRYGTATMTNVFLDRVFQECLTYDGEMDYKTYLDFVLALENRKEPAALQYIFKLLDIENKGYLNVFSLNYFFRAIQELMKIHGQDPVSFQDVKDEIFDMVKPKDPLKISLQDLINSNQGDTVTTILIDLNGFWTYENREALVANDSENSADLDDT
UniProt Q05397, sequence (Q05397 whole entry, looked up): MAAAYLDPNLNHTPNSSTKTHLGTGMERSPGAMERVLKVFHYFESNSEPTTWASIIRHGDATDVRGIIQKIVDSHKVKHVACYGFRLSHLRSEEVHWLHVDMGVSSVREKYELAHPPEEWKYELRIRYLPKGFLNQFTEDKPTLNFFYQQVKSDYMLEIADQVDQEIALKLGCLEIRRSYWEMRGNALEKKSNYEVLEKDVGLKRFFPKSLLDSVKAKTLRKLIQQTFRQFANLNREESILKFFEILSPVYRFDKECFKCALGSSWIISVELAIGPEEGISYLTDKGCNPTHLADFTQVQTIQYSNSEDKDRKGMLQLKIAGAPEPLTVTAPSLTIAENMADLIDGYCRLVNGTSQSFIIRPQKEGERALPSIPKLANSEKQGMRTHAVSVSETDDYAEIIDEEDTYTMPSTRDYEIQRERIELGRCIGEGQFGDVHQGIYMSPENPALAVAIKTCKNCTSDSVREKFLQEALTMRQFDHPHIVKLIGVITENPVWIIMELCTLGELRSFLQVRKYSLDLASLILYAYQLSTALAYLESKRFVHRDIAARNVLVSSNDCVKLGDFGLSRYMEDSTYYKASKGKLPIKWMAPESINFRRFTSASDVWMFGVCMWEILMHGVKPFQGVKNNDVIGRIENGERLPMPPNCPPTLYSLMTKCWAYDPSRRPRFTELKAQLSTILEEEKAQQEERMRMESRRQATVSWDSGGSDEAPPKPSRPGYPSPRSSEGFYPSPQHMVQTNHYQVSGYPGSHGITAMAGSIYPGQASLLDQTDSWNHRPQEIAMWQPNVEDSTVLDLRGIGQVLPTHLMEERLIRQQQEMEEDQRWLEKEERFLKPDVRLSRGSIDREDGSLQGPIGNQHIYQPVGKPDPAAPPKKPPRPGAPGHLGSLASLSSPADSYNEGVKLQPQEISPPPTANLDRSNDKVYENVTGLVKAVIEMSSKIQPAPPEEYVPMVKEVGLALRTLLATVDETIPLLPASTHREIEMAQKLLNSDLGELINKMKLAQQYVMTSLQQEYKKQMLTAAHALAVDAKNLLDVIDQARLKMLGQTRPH
UniProt P78364, sequence (P78364 whole entry, looked up): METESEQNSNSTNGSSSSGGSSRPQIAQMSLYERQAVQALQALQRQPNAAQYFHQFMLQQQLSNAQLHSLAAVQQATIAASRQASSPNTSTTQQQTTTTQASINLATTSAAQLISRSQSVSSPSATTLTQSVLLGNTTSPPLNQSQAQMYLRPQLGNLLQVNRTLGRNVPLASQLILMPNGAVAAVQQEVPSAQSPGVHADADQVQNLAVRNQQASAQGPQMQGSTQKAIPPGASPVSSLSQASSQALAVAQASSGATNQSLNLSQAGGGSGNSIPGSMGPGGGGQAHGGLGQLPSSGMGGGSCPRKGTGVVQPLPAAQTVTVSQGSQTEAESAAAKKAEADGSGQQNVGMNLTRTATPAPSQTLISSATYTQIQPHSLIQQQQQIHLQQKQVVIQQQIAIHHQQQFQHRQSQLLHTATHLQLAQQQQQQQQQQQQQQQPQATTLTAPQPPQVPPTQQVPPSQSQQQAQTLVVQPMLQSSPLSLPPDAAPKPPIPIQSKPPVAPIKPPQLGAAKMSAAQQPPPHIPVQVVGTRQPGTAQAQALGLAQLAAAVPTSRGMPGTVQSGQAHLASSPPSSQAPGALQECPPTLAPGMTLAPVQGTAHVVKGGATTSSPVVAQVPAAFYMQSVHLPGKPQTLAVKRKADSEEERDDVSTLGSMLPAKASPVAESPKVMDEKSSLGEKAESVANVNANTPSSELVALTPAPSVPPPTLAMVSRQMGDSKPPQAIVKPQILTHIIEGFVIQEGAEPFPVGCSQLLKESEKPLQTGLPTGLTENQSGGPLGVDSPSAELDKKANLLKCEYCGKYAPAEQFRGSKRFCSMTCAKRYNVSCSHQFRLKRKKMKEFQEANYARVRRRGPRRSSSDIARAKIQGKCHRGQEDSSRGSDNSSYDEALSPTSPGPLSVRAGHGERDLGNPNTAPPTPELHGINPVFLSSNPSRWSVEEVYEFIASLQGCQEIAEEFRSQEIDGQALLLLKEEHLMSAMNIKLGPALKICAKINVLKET
UniProt Q9UNP9, sequence (Q9UNP9 whole entry, looked up): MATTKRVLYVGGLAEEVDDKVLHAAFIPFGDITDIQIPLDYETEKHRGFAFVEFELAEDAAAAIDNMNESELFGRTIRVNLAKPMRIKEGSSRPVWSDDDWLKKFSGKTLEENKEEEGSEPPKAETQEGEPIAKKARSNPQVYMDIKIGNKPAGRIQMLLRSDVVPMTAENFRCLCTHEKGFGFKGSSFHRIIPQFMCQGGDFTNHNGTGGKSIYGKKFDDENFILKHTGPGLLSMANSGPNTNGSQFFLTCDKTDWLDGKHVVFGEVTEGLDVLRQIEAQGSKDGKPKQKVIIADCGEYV
UniProt Q9BSG0, sequence (Q9BSG0 whole entry, looked up): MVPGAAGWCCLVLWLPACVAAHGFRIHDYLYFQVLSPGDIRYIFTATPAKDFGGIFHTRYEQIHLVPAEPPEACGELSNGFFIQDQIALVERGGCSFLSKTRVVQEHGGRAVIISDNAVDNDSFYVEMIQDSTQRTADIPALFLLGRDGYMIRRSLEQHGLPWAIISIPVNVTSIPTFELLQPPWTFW
UniProt O60927, sequence (O60927 whole entry, looked up): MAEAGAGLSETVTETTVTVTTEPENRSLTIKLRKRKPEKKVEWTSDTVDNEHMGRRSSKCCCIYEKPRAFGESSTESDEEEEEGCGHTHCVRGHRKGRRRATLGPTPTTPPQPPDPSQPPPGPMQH

As for POLR2F (UniProt U3KPV3), the log2 fold change with entospletinib was -0.113.

For PDE2A (UniProt O00408), the log2 fold change in assay [1] is 0.195; with vorinostat, 0.117; with silmitasertib it was 0.022; in assay [2] it was 0.071; with entospletinib, 0.01.

For the target PICALM (UniProt H0YEH1), the log2 fold change was -0.048 in assay [1]; 0.037 with vorinostat; -0.045 with silmitasertib; -0.075 in assay [2]; -0.237 with entospletinib.

Consider PDIA4, A0A499FI48, for which the log2 fold change in assay [2] is 0.045.

On to PNPLA4 (UniProt P41247), for which the log2 fold change in assay [1] was -0.012; in assay [2], -0.093; with entospletinib, -0.046.

With PFN3 (UniProt P60673), the log2 fold change is 0.158 in assay [1], -0.142 in assay [2] and -0.134 in the assay with entospletinib.

With PPME1 (UniProt Q9Y570), the log2 fold change with vorinostat is -0.673 (active); in the assay with silmitasertib, 0.185; with entospletinib, -0.063.

Consider PPP1R14C (UniProt Q8TAE6), for which the log2 fold change in assay [1] is -0.061; with entospletinib it was -0.046.

On to PTK2 (UniProt Q05397), for which the log2 fold change in assay [1] is -0.017; in the assay with vorinostat, -0.137; with silmitasertib, 0; in assay [2] it was -0.056; with entospletinib it was 0.175.

Take PCYT1B (UniProt Q9Y5K3): the log2 fold change in assay [1] is -0.03; with vorinostat, 0.064; with silmitasertib it was -0.062; in assay [2], -0.027; with entospletinib, 0.002.

As to PRG4 (UniProt Q92954), in assay [2], the log2 fold change is -0.145.

In the case of PTK2 isoform 2 (UniProt Q05397), the log2 fold change with vorinostat was -0.056; with silmitasertib it was 0.046; with entospletinib it was 0.007.

Regarding PFKFB2 (UniProt O60825), the log2 fold change was -0.007 in assay [1]; -0.39 (active) with vorinostat; 0.033 with silmitasertib; 0.026 in assay [2]; 0.018 with entospletinib.

As to PRKDC (UniProt P78527), the log2 fold change in assay [1] was -0.089; in the assay with vorinostat it was -0.426 (active); in the assay with silmitasertib it was 0.762 (active); in assay [2], 0.207; with entospletinib it was 0.013.

For the target POM121C (UniProt A8CG34), the log2 fold change is 0.077 in the assay with vorinostat and -0.196 with silmitasertib.

Regarding PIP5K1A (UniProt Q99755), the figures for the log2 fold change (in the assay with vorinostat; with silmitasertib; in assay [2]) were -0.014, -0.033 and 0.047, respectively.

Turning to POLR2G (UniProt P62487), the log2 fold change was 0.001 in assay [1]; 0.116 with vorinostat; -0.043 with silmitasertib; -0.03 in assay [2]; 0.014 with entospletinib.

Turning to PPP2R3C (UniProt Q969Q6), the log2 fold change in assay [1] was -0.019; with vorinostat it was -0.362; with silmitasertib, 0.086; in the assay with entospletinib, 0.074.

For PCBP2 (UniProt F8VRH0), the values for the log2 fold change (with vorinostat; with silmitasertib; in assay [2]) were -0.982 (active), -0.441 and 0.006, respectively.

As for PICALM (UniProt H0YCY1), the log2 fold change with vorinostat is 0.202; with silmitasertib it was -0.07.

Take PPP2R5C isoform 4 (UniProt Q13362): the log2 fold change was 0.075 in assay [1]; 0.082 with vorinostat; -0.067 with silmitasertib; 0.074 in assay [2]; -0.012 with entospletinib.

As for PHF14 (UniProt O94880), the log2 fold change was -0.062 in assay [1] and 0.039 with entospletinib.

Consider PPIE (UniProt Q9UNP9), for which the log2 fold change in assay [1] is 0.024; in the assay with vorinostat it was 0.096; in the assay with silmitasertib it was 0.035; in assay [2] it was -0.045; with entospletinib it was -0.036.

On to PFKFB4 (UniProt Q16877), for which the log2 fold change was 0.007 in assay [1]; -0.369 (active) in the assay with vorinostat; 0 in the assay with silmitasertib; -0.031 in assay [2]; 0.051 with entospletinib.

On to PPP1R11 (UniProt O60927), for which the log2 fold change with vorinostat was -0.31 (active); with silmitasertib, 0.034; in assay [2] it was 0.028; in the assay with entospletinib it was -0.029.

As for PHOSPHO2 (UniProt C9JD35), the figures for the log2 fold change (in assay [2]; with entospletinib) were 0.004 and 0.155, respectively.

Consider PYGO2 (UniProt Q9BRQ0), for which the log2 fold change in the assay with vorinostat is 0.151; with silmitasertib it was -0.067; in assay [2], -0.003; with entospletinib, 0.269 (active).

Consider PRR4 (UniProt Q16378), for which the log2 fold change in assay [1] was 0.009; with vorinostat, 0.229; with silmitasertib, -0.176; in the assay with entospletinib it was 0.302.

As for PPP2R5B (UniProt Q15173), the log2 fold change in assay [1] is 0.077; in the assay with vorinostat, -0.075; in the assay with silmitasertib it was -0.007; in assay [2], -0.065; in the assay with entospletinib, 0.028.

PRADC1 (UniProt Q9BSG0): the values for the log2 fold change (in the assay with vorinostat; in the assay with silmitasertib; in assay [2]) were 0.07, -0.041 and -0.012, respectively.

Turning to NA (UniProt Q4G0T1), the values for the log2 fold change (with vorinostat; in the assay with silmitasertib; in assay [2]) were -0.027, 0.092 and -0.036, respectively.

Regarding PFN1 (UniProt I3L3D5), the log2 fold change with entospletinib is -0.194.

In the case of PCBP2 (UniProt F8W0G4), the log2 fold change in assay [1] is 0.083; in the assay with vorinostat, -0.058; with silmitasertib, 0.025; with entospletinib it was -0.088.

With PHC1 (UniProt P78364), the log2 fold change in assay [1] is 0.042; in assay [2], 0.151; in the assay with entospletinib, 0.073.
